TRHR enhancer: qHTS for Small Molecule Agonists and Allosteric Enhancers of Human TRH Receptor: Primary Screen for Enhancers; Thyrotropin-releasing hormone receptor (Homo sapiens), P34981; TRHR cells, fluo-8 calcium fluorescence, EC20 TRH enhancement; enhancement, % at 2 µM; hit rate 0.66% among 360,000; in the data active = enhancement above about 30%
Target sequence (P34981 whole entry, looked up): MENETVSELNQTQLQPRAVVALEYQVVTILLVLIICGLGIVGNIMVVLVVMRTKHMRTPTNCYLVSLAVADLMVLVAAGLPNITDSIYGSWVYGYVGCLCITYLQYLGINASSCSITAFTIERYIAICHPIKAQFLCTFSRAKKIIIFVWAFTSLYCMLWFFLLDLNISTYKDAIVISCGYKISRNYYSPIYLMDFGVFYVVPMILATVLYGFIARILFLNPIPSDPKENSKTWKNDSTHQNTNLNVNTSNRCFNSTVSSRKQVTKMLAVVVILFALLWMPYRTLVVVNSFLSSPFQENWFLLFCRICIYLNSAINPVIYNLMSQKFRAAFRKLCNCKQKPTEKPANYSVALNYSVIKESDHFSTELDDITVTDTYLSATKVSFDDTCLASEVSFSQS
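Enhancer read-out: after compound pinning and an initial kinetic agonist-mode read, an EC20 of TRH (10 nM final) was injected and fluo-8 calcium signal (Ex 480/Em 530) followed at 1 s/cycle for 100 cycles in TRHR-expressing cells.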
D1 antagonist: Antagonist of Human D 1 Dopamine Receptor: qHTS. hit rate 3.2% among 360,000. D(1A) dopamine receptor (Homo sapiens), P21728. HEK293 TREx D1 cells, calcium flux, dopamine EC80; active compounds read low. activity change, negative = inhibition, % at 10 µM; in the data active = activity change below about -30%
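HEK293 T-REx cells expressing inducible, force-coupled D1 receptor; no-wash Ca dye, 30–90 min RT. Cmpd → 180 s read at 1 Hz → EC80 DA → 180 s read.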
TRHR agonist: qHTS for Small Molecule Agonists and Allosteric Enhancers of Human TRH Receptor: Primary Screen for Agonists; TRHR cells, calcium flux fluo-8, FDSS agonist mode; activation, % at 2 µM; hit rate 0.18% among 360,000; AID 493084, 2011
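Steps: seed TRHR cells overnight; add fluo-8 no-wash Ca dye, RT 30 min–1.5 h; record 10 s baseline; pin-transfer compounds; monitor fluorescence 1 cycle/s for the agonist window. Calcium increases flag candidate agonists.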
D1 potentiator: Potentiators of Human D1 Dopamine Receptor: qHTS; D(1A) dopamine receptor (Homo sapiens), P21728; potentiation, % at 10 µM; hit rate 0.036% among 360,000; HEK293 TREx D1 cells, calcium flux, dopamine EC20 potentiation; AID 504651, 2011; in the data active = potentiation above about 30%
D1 agonist: Allosteric Agonists of the Human D1 Dopamine Receptor: qHTS; activation, % at 2 µM; hit rate 1% among 360,000; D(1A) dopamine receptor (Homo sapiens), P21728; HEK293 T-REx D1 cells, calcium flux, agonist mode; AID 504660, 2011
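Inducible HEK293 T-REx D1 cells, force-coupled to calcium signalling, were plated at 4000 cells/well with tetracycline and held overnight at 30 C. After no-wash calcium dye loading, compound-evoked calcium rise over 180 s flagged agonists.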
Of the large screens only hits and unclear results are named; the others gave an inactive call. An excerpt weighted towards active compounds, which were near 4.7% of everything screened. Cut-off read from the data, not from the text of the source, unless noted: active = activation above about 30%; inactive = the rest.

Cc1cc(C)c(NC(=O)CSc2nc(=O)n(Cc3ccco3)c3c2CCC3)c(C)c1	none (no result: D1 antagonist)
Cn1c(CCN2CCCCC2)nc2cc(NC(=O)COc3ccc([N+](=O)[O-])cc3)ccc21	none
O=C(C1=C(O)C(=O)N(CC2CCCO2)C1c1cccnc1)c1ccco1 (configuration not stated)	D1 antagonist -30
Cc1ccc(S(=O)(=O)NCc2ccccc2)cc1C(=O)N(C)Cc1ccc(F)cc1	none
COC(=O)[C@@H]1Cc2c([nH]c3ccccc23)C(C)(C)N1C(=O)CCl	none
N#C/C(=C/c1ccc(N2CCCCC2)o1)C(=O)Nc1ccc(Cl)cc1	TRHR agonist 165, D1 agonist 420
CN1CCN(CC(=O)NN(Cc2ccccc2)c2ccccc2)CC1	none
Cc1ccc(Nc2cc(C)nc3ccc(C)cc23)cc1	D1 antagonist -33
COc1ccc(C2(C(=O)Nc3cc(C)on3)CCOCC2)cc1	D1 antagonist -60
CCOc1ccc(C(=O)c2cn(CC(=O)Nc3ccc(F)cc3)c3cc4c(cc3c2=O)OCCO4)cc1	none
CCOc1ccc(-n2cc(-c3ccccc3)c3c(=O)[nH]cnc32)cc1	D1 antagonist -68
Cc1cc(-c2onc(C)c2C(=O)Nc2ccc(C(F)(F)F)cc2)no1	none
COC(=O)c1ccc(-c2noc(CN(C)CCC3CCCCO3)n2)cc1 (configuration not stated)	D1 antagonist -61
Cc1cccc(Cn2c(=O)n3nc(-c4ccccc4)nc3c3ccccc32)c1	none
COc1cc(NC(=O)c2cccc(Br)c2)nc(OC)n1	TRHR enhancer 34
COC(=O)c1ccccc1NC(=O)c1ccc(F)cc1F	none
CC(Sc1nncn1C)C(=O)Nc1ccc(N2CCCCC2)cc1 (configuration not stated)	D1 antagonist -35.2
COc1cc(OC)cc(C(=O)NCC(=O)NCCN2C(=O)S/C(=C\c3ccccc3Cl)C2=O)c1	none
COCCN1C(=O)/C(=C/c2ccc(N3CCCC3)cc2)SC1=S	TRHR agonist 44, D1 agonist 258
C=Cc1ccc(Cn2c(=O)cc(C)c3c(C)nn(-c4ccccc4)c32)cc1	none
O=C(NC1CCCCC1)C(c1ccc(Cl)cc1)N1CCC2(CC1)OCCO2 (configuration not stated)	none
O=C(Nc1nc(-c2ccccc2)cs1)c1ccccc1NS(=O)(=O)c1ccc(F)cc1	D1 antagonist -48
CN(C)c1ccc(/C=C2/SC(=O)N(CCN=C3NS(=O)(=O)c4ccccc43)C2=O)cc1	D1 agonist 39.8
CN(C)CCNC(=O)c1ccc(COc2ccc(Cl)cc2Cl)cc1	D1 antagonist -64.4, D1 agonist 94.6
O=C(Cc1nnc(-c2nc3ccccc3[nH]2)o1)Nc1cc(C(F)(F)F)ccc1Cl	none
CC1CCCCN1C(=O)C1COc2ccccc2O1 (configuration not stated)	none
O=C(O)Cc1sc(N/N=C\c2ccncc2)nc1-c1ccccc1	D1 agonist 31
Cc1ccc(-c2cc3ncc4c(n3n2)-c2ccccc2OC4)cc1	none
Cc1cc(C)nc(/N=C(\N)Nc2ccc([N+](=O)[O-])cc2)n1	none
O=C(O)COc1ccc2c3c(c(=O)oc2c1)CCC3	none
Cc1ccccc1N=Nc1c(O)n(C)c2ccccc12	D1 antagonist -39.0
O=C(CN1C(=O)C2C3C=CC(C3)C2C1=O)Nc1ccc(C(=O)O)cc1 (configuration not stated)	D1 antagonist -30
CN(C)CCn1c(C(=O)Nc2ccccc2)cc2ccccc21	D1 antagonist -42.9
CN(C)/C=N/c1sc2c(c1C#N)CC(C)(C)NC2(C)C	D1 antagonist -45
CN(C(=O)Cn1cc(S(=O)(=O)Cc2ccccc2Cl)c2ccccc21)c1ccccc1	none
C=CCc1cccc2cc(-c3nc4ccc(C)cc4[nH]3)c(=O)oc12	D1 antagonist -42, D1 agonist 66
CCN(CC)S(=O)(=O)c1ccc(NC(=S)NC(=O)CC(C)C)cc1	D1 antagonist -33
CCc1ccc(NC(=O)C2CCN(S(=O)(=O)c3ccc4c(c3)CC(C)N4C(C)=O)CC2)cc1 (configuration not stated)	D1 antagonist -31
O=c1cc(-c2ccccc2)nc(Cc2c(Cl)cccc2Cl)[nH]1	TRHR enhancer 31.2
COc1ccccc1CNC(=O)CCC1N=C2c3ccccc3N=C(SCC(N)=O)N2C1=O (configuration not stated)	D1 antagonist -37
CCN1C(=S)SC(=O)C1=C1C=C(C)N(Cc2ccco2)C(C)=C1	D1 agonist 171
Cc1cccc(S(=O)(=O)Nc2cccc(-c3ccc(N4CCCCC4)nn3)c2)c1	none
O=C1CC(N2CCN(c3cccc(C(F)(F)F)c3)CC2)C(=O)N1c1ccccc1F (configuration not stated)	none
COCCN1CCn2c(nc3cc(NC(=O)c4ccc(OC)cc4)ccc32)C1	D1 antagonist -52
CCN(CC)C1=NS(=O)(=O)c2cc([N+](=O)[O-])ccc21	TRHR enhancer 34.3
Cc1ccccc1CN1C(=O)c2ccccc2S(=O)c2ccc(C(=O)NCc3ccc4c(c3)OCO4)cc21 (configuration not stated)	none
CCOc1ccccc1NC(=O)N(C)CCc1c(C)nn(CC)c1C	none
CCc1cnc2c(c1SC(C(C)=O)C(=O)N(C)C)c(=O)n(C)c(=O)n2C (configuration not stated)	none (no result: D1 antagonist)
N#CC(C#N)=C/C(C#N)=C(/N)N1CCN(c2ccc(Cl)cc2)CC1	D1 antagonist -40
CCCCSCCCNC(=O)c1cn(C)c2ccc(S(=O)(=O)N3CCCCC3)cc2c1=O	none
COc1ccc2oc(C(=O)Nc3ccc(S(=O)(=O)N(C)C4CCN(C)CC4)cc3)c(C)c2c1	D1 antagonist -48.8, D1 agonist 37.5
O=C(O)CC(c1cccc(C(F)(F)F)c1)N1CCS(=O)(=O)CC1 (configuration not stated)	D1 antagonist -35
O=C1Cc2ccccc2Sc2ccccc21	none
Cc1c(CC(=O)NCCc2ccccc2F)c(=O)oc2cc(O)c(Cl)cc12	none
Cc1nc2[nH]onc2c2nccc(=O)c12	D1 antagonist -39
CC1(C)Cc2cccc(OCC(=O)OCC(=O)Nc3ccc(C(N)=O)cc3)c2O1	D1 antagonist -38.7

Screens (PubChem)
